Here are results for 17 compounds from PubChem BioAssay (EPA / NIEHS).

Results filed as inconclusive are left out. Active and inactive are the calls of the source. The calls were made as follows: active = hit-call score of the fitted dose curve at least 0.9, where 1 is the maximum; inconclusive = response in the unintended direction; inactive = score below 0.9.

Assay [1] concerns the target human Serotonin, 5-Hydroxytryptamine Receptor 2A (5HT2A), HTR2A (gene 3356) (UniProt P28223). Briefly: NVS_GPCR_h5HT2A: NovaScreen (NVS) G Protein-Coupled Receptor Assay for human Serotonin, 5-Hydroxytryptamine Receptor 2A (5HT2A) (AID 2283249). An outline of the steps:
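Human cortex membranes, cell-free radioligand binding; filter-based scintillation read 1.5 h after dosing. Duplicate screen at 25 uM first; displacement of specific binding (loss of signal) versus DMSO.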

Assay [2] concerns the target human Serotonin, 5-Hydroxytryptamine Receptor 5A (5HT5A), HTR5A (gene 3361) (UniProt P47898). Briefly: NVS_GPCR_h5HT5A: NovaScreen (NVS) G Protein-Coupled Receptor Assay for human Serotonin, 5-Hydroxytryptamine Receptor 5A (5HT5A) (AID 2283251). An outline of the steps:
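Cell-free radioligand displacement binding on HEK293-derived membrane protein, 1 h incubation, filter-based scintillation counting. Primary screen in duplicate at 25 uM, actives followed in concentration series; loss of signal fitted versus DMSO.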

For assay [3], the target named is guinea pig Opioid, Kappa 1 Receptor (OpiateK), OPRK1 (gene 100135587) (UniProt P41144). Briefly: NVS_GPCR_gOpiateK: NovaScreen (NVS) G Protein-Coupled Receptor Assay for guinea pig Opioid, Kappa 1 Receptor (OpiateK) (AID 2283252).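 Also: radioligand displacement from kappa opioid receptor in guinea pig cerebellar membranes; active means reduced radioligand binding relative to DMSO.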 An outline of the steps:
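Signal is scintillation counts of filter-trapped radioligand bound to guinea pig cerebellar membrane receptor, measured 2 hours post-dosing. Activity is loss of binding versus DMSO, first at 25 uM in duplicate, then as concentration series for actives.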

Assay [4] has as its target human Adenosine A1 Receptor (AdoRA1), ADORA1 (gene 134) (UniProt P30542). Put plainly: NVS_GPCR_hAdoRA1: NovaScreen (NVS) G Protein-Coupled Receptor Assay for human Adenosine A1 Receptor (AdoRA1) (AID 2283254). An outline of the steps: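 Radioligand binding was run on human cortical membranes, cell-free, with filter-based scintillation counting 1 h after dosing. The primary screen was duplicate at 25 uM, followed by concentration series. Signal loss versus DMSO was fitted positive-direction.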

Assay [5] deals with human Adenosine A2a Receptor (AdoRA2a), ADORA2A (gene 135) (UniProt P29274). Put plainly: NVS_GPCR_hAdoRA2a: NovaScreen (NVS) G Protein-Coupled Receptor Assay for human Adenosine A2a Receptor (AdoRA2a) (AID 2283256). An outline of the steps: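 Cell-free radioligand binding on membranes from HEK293 expressing the receptor; competitive displacement read 1.5 h after dosing by filter-based scintillation counting. Primary screen in duplicate at 25 uM; actives followed in concentration series, with DMSO as baseline.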
Chain of human Adenosine A2a Receptor (AdoRA2a), ADORA2A (gene 135) (P29274 whole entry, looked up): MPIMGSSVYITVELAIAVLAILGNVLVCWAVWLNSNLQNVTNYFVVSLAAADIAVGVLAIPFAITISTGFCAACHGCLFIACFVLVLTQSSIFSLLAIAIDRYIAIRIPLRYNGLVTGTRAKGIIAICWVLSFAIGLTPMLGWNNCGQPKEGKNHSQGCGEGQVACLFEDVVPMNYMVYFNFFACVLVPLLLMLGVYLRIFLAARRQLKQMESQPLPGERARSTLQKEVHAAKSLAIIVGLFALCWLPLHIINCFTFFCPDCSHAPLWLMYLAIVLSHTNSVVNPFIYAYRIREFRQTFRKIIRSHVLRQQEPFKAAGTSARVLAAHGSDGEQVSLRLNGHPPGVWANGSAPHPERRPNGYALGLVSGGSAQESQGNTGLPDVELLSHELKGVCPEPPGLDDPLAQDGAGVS

For assay [6], the target named is Type-1 angiotensin II receptor (Homo sapiens) (UniProt P30556). Briefly: NVS_GPCR_hAT1: NovaScreen (NVS) G Protein-Coupled Receptor Assay for human Angiotensin II receptor type 1 (AT1) (AID 2283263). An outline of the steps:
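Membranes from KAN-TS cells; radioligand competitive displacement, 3 h, filtration and scintillation counting. Single-point duplicate screen at 25 uM, then concentration-response up to 50 uM for hits; loss of signal fitted versus DMSO.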

Assay [7] addresses human Histamine 1 Receptor (H1), HRH1 (gene 3269) (UniProt P35367). Briefly: NVS_GPCR_hH1: NovaScreen (NVS) G Protein-Coupled Receptor Assay for human Histamine 1 Receptor (H1) (AID 2283268). An outline of the steps:
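Cell-free radioligand displacement at human H1 receptor, 1 h, filter scintillation counting; primary screen 25 uM in duplicate, hits in concentration series; loss of binding fitted vs DMSO.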

In assay [8] the target is human Dopamine Receptor D2 (DRD2), DRD2 (gene 1813) (UniProt P14416). Briefly: NVS_GPCR_hDRD2s: NovaScreen (NVS) G Protein-Coupled Receptor Assay for human Dopamine Receptor D2 (DRD2) (AID 2283266). An outline of the steps: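 Radioligand displacement used human DRD2 membranes extracted from CHO cells and was read by filter-based scintillation counting after 1.5 hours. Primary screening was in duplicate at 25 uM. Loss of signal versus DMSO was fitted, with concentration series in follow-up.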
Chain of human Dopamine Receptor D2 (DRD2), DRD2 (gene 1813) (P14416 whole entry, looked up): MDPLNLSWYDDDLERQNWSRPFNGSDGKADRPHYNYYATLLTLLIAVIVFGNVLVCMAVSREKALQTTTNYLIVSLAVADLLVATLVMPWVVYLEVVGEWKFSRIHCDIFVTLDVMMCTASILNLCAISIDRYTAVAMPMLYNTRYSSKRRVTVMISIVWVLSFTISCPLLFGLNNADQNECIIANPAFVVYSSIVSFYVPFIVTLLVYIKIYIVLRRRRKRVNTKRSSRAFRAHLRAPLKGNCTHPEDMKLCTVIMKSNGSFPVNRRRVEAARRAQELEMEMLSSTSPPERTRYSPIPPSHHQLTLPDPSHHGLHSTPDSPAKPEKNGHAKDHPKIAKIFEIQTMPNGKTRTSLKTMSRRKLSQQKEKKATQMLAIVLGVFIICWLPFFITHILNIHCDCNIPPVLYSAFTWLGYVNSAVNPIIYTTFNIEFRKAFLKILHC

Assay [9] relates to guinea pig Muscarinic, Peripheral (Mperiperal) Receptor, Non-selective Binding, gene 100379235. Briefly: NVS_GPCR_gMPeripheral_NonSelective: NovaScreen (NVS) G Protein-Coupled Receptor Assay for guinea pig Muscarinic, Peripheral (Mperiperal) Receptor, Non-selective Binding (AID 2283250). An outline of the steps:
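Guinea pig bladder membranes, radioligand binding read 1 h after dosing by filter scintillation counting; loss of signal vs DMSO. Primary duplicate screen at 25 uM, then concentration-response up to 50 uM.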

In assay [10] the target is human Serotonin, 5-Hydroxytryptamine Receptor 6 (5HT6), HTR6 (gene 3362) (UniProt P50406). Put plainly: NVS_GPCR_h5HT6: NovaScreen (NVS) G Protein-Coupled Receptor Assay for human Serotonin, 5-Hydroxytryptamine Receptor 6 (5HT6) (AID 2283253). An outline of the steps:
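Radioligand binding to 5HT6 in HEK293-derived membranes, cell-free, 1 h after dosing; bound ligand measured by filter-based scintillation counting. Primary screen in duplicate at 25 uM; actives retested in concentration series.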

In assay [11] the target is human Serotonin, 5-Hydroxytryptamine Receptor 7 (5HT7), HTR7 (gene 3363) (UniProt P34969). Briefly: NVS_GPCR_h5HT7: NovaScreen (NVS) G Protein-Coupled Receptor Assay for human Serotonin, 5-Hydroxytryptamine Receptor 7 (5HT7) (AID 2283255).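 Also: hits reduce specific radioligand binding relative to DMSO.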 An outline of the steps: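 Radioligand displacement on membranes from CHO cells expressing human 5HT7, 1 h incubation, filter-based scintillation counting. Primary screen used a single 25 uM concentration in duplicate; actives were followed up in concentration series.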
Chain of human Serotonin, 5-Hydroxytryptamine Receptor 7 (5HT7), HTR7 (gene 3363) (P34969 whole entry, looked up): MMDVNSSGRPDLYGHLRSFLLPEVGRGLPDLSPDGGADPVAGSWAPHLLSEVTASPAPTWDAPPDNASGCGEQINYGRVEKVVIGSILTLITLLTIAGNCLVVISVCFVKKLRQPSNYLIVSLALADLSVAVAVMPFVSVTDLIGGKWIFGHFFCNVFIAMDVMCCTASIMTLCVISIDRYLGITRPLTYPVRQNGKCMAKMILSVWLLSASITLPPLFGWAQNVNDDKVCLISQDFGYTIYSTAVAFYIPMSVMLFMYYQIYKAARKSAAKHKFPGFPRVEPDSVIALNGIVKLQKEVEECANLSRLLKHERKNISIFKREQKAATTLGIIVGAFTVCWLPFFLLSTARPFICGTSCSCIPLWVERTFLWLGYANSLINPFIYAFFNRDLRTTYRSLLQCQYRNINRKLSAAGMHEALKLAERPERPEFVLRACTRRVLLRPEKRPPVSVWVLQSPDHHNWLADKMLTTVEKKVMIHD

For assay [12], the target named is human Adrenergic, Alpha 2c Receptor (Adra2C), ADRA2C (gene 152) (UniProt P18825). Put plainly: NVS_GPCR_hAdra2C: NovaScreen (NVS) G Protein-Coupled Receptor Assay for human Adrenergic, Alpha 2c Receptor (Adra2C) (AID 2283259). An outline of the steps:
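Radioligand binding on Sf9-expressed receptor membranes, 1 h after chemical dosing, filter-based scintillation read-out. Loss of binding fitted positively versus DMSO; primary duplicate screen at 25 uM, actives retested in concentration series.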

Assay [13] deals with Beta-2 adrenergic receptor (Homo sapiens) (UniProt P07550). Briefly: NVS_GPCR_hAdrb2: NovaScreen (NVS) G Protein-Coupled Receptor Assay for human Adrenergic, Beta 2 Receptor (Adrb2) (AID 2283261). An outline of the steps:
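Filter-based radioligand binding using receptor prepared from CHO cells, 1 h incubation, scintillation counting. Primary screen in duplicate at 25 uM, actives retested in concentration series; loss of binding relative to DMSO.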

Assay [14] deals with human Adrenergic, Beta 3 Receptor (Adrb3), ADRB3 (gene 155) (UniProt P13945). Briefly: NVS_GPCR_hAdrb3: NovaScreen (NVS) G Protein-Coupled Receptor Assay for human Adrenergic, Beta 3 Receptor (Adrb3) (AID 2283262). An outline of the steps:
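Membranes from SK-N-MC cells pretreated with isoproterenol and 8-bromo-cAMP were used in a radioligand competitive displacement binding assay. Binding was read by filter-based scintillation counting 1 hour after dosing. Primary screening was in duplicate at 25 uM, with concentration series in follow-up.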

Assay [15] deals with human Dopamine Receptor D4.4 (DRD4.4), DRD4 (gene 1815) (UniProt P21917). Put plainly: NVS_GPCR_hDRD4.4: NovaScreen (NVS) G Protein-Coupled Receptor Assay for human Dopamine Receptor D4.4 (DRD4.4) (AID 2283264). An outline of the steps: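 Radioligand displacement on human DRD4.4 from CHO-derived membranes, 1 hour incubation, bound counts read by filtration and scintillation. Primary screen in duplicate at 25 uM; actives followed up in concentration series.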
Chain of human Dopamine Receptor D4.4 (DRD4.4), DRD4 (gene 1815) (P21917 whole entry, looked up): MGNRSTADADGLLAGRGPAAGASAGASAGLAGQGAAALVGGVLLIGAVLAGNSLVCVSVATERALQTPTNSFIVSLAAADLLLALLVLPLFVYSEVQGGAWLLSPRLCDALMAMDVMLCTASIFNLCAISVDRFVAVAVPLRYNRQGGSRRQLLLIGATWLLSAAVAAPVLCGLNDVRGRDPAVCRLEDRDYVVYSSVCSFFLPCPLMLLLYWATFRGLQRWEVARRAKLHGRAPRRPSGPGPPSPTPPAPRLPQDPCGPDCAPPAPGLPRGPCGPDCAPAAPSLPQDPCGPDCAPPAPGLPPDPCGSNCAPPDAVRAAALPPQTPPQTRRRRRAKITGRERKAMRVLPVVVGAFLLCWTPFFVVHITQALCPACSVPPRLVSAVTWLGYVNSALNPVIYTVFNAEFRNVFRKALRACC

Assay [16] addresses human Endothelin Receptor Type A (ETA), EDNRA (gene 1909) (UniProt P25101). Put plainly: NVS_GPCR_hETA: NovaScreen (NVS) G Protein-Coupled Receptor Assay for human Endothelin Receptor Type A (ETA) (AID 2283265). An outline of the steps:
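Cell-free radioligand displacement using SH-SY5Y-derived protein, 3 h incubation, filter-based scintillation counting. Primary screen in duplicate at 25 uM; actives then run in concentration-response up to 50 uM; loss of binding fitted versus DMSO.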

Assay [17] has as its target human Endothelin Receptor Type B (ETB), EDNRB (gene 1910) (UniProt P24530). Briefly: NVS_GPCR_hETB: NovaScreen (NVS) G Protein-Coupled Receptor Assay for human Endothelin Receptor Type B (ETB) (AID 2283267). An outline of the steps:
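Human astrocytoma cell membranes; radioligand competitive binding read by filter scintillation counting 4 hours after dosing. Single-concentration duplicate screen at 25 uM, then singleton concentration-response up to 50 uM; loss of signal versus DMSO.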

The target in assay [18] is human Adrenergic, Beta 1 Receptor (Adrb1), ADRB1 (gene 153) (UniProt P08588). Put plainly: NVS_GPCR_hAdrb1: NovaScreen (NVS) G Protein-Coupled Receptor Assay for human Adrenergic, Beta 1 Receptor (Adrb1) (AID 2283258). An outline of the steps: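 Cell-free radioligand displacement on receptor from human neuroepithelioma cells; 2 h after dosing, filter-based scintillation counting. Primary screen in duplicate at 25 uM, actives retested in concentration series; loss of signal vs DMSO baseline.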

The target in assay [19] is human Adrenergic, Alpha 2A Receptor (Adra2A), ADRA2A (gene 150) (UniProt P08913). Briefly: NVS_GPCR_hAdra2A: NovaScreen (NVS) G Protein-Coupled Receptor Assay for human Adrenergic, Alpha 2A Receptor (Adra2A) (AID 2283257). An outline of the steps:
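Radioligand filter-binding was run on HT29-derived membranes, cell-free, read by scintillation counting 1 h after dosing. Primary screening was in duplicate at 25 uM, with concentration series in follow-up. Loss of signal versus DMSO indicates displacement.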

Chain of human Serotonin, 5-Hydroxytryptamine Receptor 5A (5HT5A), HTR5A (gene 3361) (P47898 whole entry, looked up): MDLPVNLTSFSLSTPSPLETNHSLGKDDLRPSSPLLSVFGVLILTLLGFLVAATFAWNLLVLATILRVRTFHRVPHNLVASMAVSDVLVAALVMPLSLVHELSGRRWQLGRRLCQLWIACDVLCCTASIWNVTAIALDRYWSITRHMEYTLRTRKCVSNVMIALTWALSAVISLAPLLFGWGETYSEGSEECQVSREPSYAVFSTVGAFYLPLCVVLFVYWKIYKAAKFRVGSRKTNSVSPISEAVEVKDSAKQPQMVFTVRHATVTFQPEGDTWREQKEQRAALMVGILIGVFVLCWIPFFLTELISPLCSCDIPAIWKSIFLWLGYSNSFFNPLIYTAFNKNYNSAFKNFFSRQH
Chain of human Adenosine A1 Receptor (AdoRA1), ADORA1 (gene 134) (P30542 whole entry, looked up): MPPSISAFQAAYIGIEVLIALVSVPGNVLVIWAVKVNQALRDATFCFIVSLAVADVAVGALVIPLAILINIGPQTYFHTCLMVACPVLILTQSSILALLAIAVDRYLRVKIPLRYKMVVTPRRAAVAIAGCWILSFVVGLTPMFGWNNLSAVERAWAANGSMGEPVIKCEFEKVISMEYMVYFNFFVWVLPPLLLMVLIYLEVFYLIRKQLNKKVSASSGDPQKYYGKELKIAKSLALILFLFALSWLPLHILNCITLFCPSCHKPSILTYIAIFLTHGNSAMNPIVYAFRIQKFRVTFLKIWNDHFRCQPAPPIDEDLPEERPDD
Chain of human Serotonin, 5-Hydroxytryptamine Receptor 2A (5HT2A), HTR2A (gene 3356) (P28223 whole entry, looked up): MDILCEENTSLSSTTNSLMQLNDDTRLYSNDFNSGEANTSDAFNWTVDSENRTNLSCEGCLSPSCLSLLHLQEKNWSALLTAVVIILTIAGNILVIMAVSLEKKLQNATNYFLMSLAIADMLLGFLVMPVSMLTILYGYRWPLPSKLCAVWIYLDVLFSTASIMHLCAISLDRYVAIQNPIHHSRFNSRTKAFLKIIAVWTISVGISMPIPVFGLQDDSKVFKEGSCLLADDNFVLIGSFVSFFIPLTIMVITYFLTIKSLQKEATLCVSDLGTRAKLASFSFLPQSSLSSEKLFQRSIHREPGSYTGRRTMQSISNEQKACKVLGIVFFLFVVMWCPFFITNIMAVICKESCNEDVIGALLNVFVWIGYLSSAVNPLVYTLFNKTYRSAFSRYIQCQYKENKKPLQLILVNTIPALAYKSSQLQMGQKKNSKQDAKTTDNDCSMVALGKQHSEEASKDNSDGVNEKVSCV
Chain of human Adrenergic, Alpha 2c Receptor (Adra2C), ADRA2C (gene 152) (P18825 whole entry, looked up): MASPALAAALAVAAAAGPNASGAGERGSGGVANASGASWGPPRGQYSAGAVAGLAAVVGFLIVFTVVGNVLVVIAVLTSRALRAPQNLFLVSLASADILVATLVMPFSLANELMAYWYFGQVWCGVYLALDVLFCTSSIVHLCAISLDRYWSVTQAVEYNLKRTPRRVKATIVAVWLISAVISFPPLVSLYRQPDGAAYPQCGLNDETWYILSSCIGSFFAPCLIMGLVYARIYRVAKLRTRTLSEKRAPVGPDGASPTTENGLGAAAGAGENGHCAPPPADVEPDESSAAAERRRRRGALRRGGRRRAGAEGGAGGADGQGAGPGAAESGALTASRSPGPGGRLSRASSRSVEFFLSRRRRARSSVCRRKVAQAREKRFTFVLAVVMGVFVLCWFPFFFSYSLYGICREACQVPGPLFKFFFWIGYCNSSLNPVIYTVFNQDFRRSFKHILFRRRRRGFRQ
Chain of human Histamine 1 Receptor (H1), HRH1 (gene 3269) (P35367 whole entry, looked up): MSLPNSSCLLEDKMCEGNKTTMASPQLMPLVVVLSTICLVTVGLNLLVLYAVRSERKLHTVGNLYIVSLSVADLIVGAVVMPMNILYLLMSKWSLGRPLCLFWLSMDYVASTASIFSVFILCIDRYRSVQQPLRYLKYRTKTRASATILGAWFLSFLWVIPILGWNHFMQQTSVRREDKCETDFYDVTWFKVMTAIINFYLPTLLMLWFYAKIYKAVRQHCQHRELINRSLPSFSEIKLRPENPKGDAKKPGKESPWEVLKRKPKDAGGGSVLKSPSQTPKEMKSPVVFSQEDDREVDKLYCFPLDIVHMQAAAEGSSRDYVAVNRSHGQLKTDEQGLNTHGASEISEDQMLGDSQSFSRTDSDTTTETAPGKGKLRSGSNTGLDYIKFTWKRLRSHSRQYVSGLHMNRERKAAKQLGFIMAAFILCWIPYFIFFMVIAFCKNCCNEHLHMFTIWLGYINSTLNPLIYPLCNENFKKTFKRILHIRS
Chain of human Endothelin Receptor Type B (ETB), EDNRB (gene 1910) (P24530 whole entry, looked up): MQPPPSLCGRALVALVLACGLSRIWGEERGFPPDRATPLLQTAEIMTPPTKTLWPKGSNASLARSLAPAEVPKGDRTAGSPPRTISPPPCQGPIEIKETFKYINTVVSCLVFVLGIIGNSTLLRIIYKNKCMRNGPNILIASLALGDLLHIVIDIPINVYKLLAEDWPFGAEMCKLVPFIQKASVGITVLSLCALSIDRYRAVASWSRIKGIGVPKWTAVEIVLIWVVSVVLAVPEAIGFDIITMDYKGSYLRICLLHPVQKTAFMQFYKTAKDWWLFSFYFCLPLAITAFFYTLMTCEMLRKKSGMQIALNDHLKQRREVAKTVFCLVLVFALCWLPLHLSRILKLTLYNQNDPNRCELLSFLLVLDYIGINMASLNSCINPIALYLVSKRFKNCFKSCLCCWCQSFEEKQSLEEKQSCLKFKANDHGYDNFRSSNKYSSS
Chain of guinea pig Opioid, Kappa 1 Receptor (OpiateK), OPRK1 (gene 100135587) (P41144 whole entry, looked up): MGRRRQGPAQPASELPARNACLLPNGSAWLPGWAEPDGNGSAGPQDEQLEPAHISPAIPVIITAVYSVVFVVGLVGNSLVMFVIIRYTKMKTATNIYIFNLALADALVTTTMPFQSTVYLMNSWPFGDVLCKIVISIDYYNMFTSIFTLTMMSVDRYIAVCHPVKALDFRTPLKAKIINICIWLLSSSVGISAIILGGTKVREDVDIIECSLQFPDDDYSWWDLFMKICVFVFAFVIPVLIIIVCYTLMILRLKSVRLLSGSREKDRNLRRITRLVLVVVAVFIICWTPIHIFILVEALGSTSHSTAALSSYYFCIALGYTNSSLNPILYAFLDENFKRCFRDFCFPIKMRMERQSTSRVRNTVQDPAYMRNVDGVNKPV

Regarding `CCC(C)N(C)C(=O)c1cc2ccccc2c(-c2ccccc2Cl)n1` (stereo not given), the outcome in assay [1] was inactive. Further, the half-maximal activity concentration (AC50) in assay [2] was 15.9 µM (active); in assay [3], 1.91 µM (active); in [4], 6.11 µM (active); in [5], 7.37 µM (active); in [6], 15.9 µM (active); in [7], 15.9 µM (active).

As to `Cc1c(C)c2c(c(C)c1O)CCC(C)(COc1ccc(CC3SC(=O)NC3=O)cc1)O2` (stereo not given), the result in [8] was inactive.

As for `CCN(CC)CCOc1ccc(C(=C(Cl)c2ccccc2)c2ccccc2)cc1`, the concentration at half-maximal activity (AC50) in assay [9] was 4.82 µM (active); in [2], 1.46 µM (active); in assay [10], 5.6 µM (active); in assay [4], 11 µM (active); in assay [11] it was 3.31 µM (active); in [5], 11.6 µM (active) [middle of 4 runs]. In addition, the concentration at half-maximal activity (AC50) in assay [12] was 1.58 µM (active); in assay [13], 18.2 µM (active); in [15], 17.3 µM (active); in [16] it was 29.1 µM (active); in [8] it was 1.79 µM (active); in assay [17], 32.3 µM (active). The call in assay [3] and in assay [14] was inactive.

Regarding `COC(=O)[C@H]1[C@H]2C[C@@H]3c4[nH]c5cc(OC)ccc5c4CCN3C[C@H]2C[C@@H](OC(=O)c2cc(OC)c(OC)c(OC)c2)[C@@H]1OC`, in assay [13], the half-maximal activity concentration (AC50) is 12.1 µM (active).

For the compound `CC(C)(O)c1ccc(CNC(=O)c2cccnc2Oc2ccc(F)cc2)cc1`, the result in [1] and in [3] was inactive.

As to `O=C1OC(c2ccc(O)cc2)(c2ccc(O)cc2)c2ccccc21`, the concentration at half-maximal activity (AC50) in assay [3] was 4.09 µM (active); in assay [4], 1.03 µM (active).

As for `Cc1ccc(-c2cc(C(F)(F)F)nn2-c2ccc(S(N)(=O)=O)cc2)cc1`, the AC50 in assay [18] was 4.96 µM (active).

Consider `O=C(N[C@@H](c1ccccc1)[C@@H]1CCCCN1)c1cccc(C(F)(F)F)c1Cl`, for which the half-maximal activity concentration (AC50) was 25 µM (active) in assay [1], 0.641 µM (active) in [3] and 8.16 µM (active) in assay [11]. Also, the call in assay [9], in assay [14], in assay [15], in assay [8] and in [7] was inactive.

For the compound `CC(C)c1cccc(C(C)C)c1`, the call in assay [18] was inactive.

Consider `CN(C)C(=O)NC1(c2ccccc2)CCN(CCC[C@]2(c3ccc(Cl)c(Cl)c3)CCCN(C(=O)c3ccccc3)C2)CC1`, for which the compound was called inactive in assay [1], in assay [2], in assay [11] and in assay [14]. Besides, the half-maximal activity concentration (AC50) was 5.86 µM (active) in assay [9], 3.56 µM (active) in [3], 6.25 µM (active) in assay [15] and 4 µM (active) in assay [8].

Turning to `Nc1nc(Cl)nc2c1ncn2[C@H]1C[C@H](O)[C@@H](CO)O1`, the figures for the half-maximal activity concentration (AC50) in assay [4] and in assay [5] were 8.99 µM (active) and 13.1 µM (active), respectively.

As for `CN(C)C(=O)NC1(c2ccccc2)CCN(CC[C@@]2(c3ccc(F)c(F)c3)CN(C(=O)c3ccccc3)CCO2)CC1`, the half-maximal activity concentration (AC50) in [1] was 13.1 µM (active); in assay [3], 3.94 µM (active); in assay [5] it was 23.5 µM (active). In addition, the call in assay [9] and in [8] was inactive.

With `CC(N)=O`, the result in assay [1] and in assay [17] was inactive.

With `CSc1ccc(Oc2ccc(S(N)(=O)=O)cc2CN(C)C)cc1C`, the half-maximal activity concentration (AC50) was 13.4 µM (active) in [1]; 7.53 µM (active) in assay [2]; 13.5 µM (active) in assay [3]; 2.79 µM (active) in assay [10]; 12.5 µM (active) in assay [11]; 0.263 µM (active) in assay [19]. Moreover, the half-maximal activity concentration (AC50) is 5.83 µM (active) in assay [12], 25 µM (active) in [15], 15 µM (active) in [8] and 19.6 µM (active) in assay [7]. The compound was classed as inactive in assay [14].

Take `CCCCc1nc2cccnc2n1Cc1ccc(-c2ccccc2-c2nnn[nH]2)cc1`: the half-maximal activity concentration (AC50) in [3] was 10 µM (active); in assay [6], 0.0191 µM (active). In assay [12], the compound was called inactive.

As for `C=CCc1ccc(OC)c(OC)c1`, the compound was called inactive in assay [1].

Take `O=C(NS(=O)(=O)/C=C/c1cccs1)c1ccc(F)cc1Br`: the compound was called inactive in assay [17].
